The campaign covered roughly 5,500 compounds. About 2,000 (36%) were called active. About 18% were inconclusive and are not listed. No stated cut-off is given here; in the data, active means normalized growth mostly below about 0.91 (no sharp cut-off); inconclusive means no clear call, values can overlap the other calls; inactive means mostly above about 0.92. Some of the results follow.
Experiment: chemical genetic growth profiling, strain panel (AID 1159580);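 further: tested at 20 µM; growth read once vehicle control cultures reached saturation at 30 °C; 1 = growth at the plate median or of vehicle wells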
Conditions: growth OD
[1] = S. cerevisiae deletion strains, locus YAL013W, strain DEP1, stronger effect = lower value
[2] = S. cerevisiae deletion strains, locus YDR150W, strain NUM1, stronger effect = lower value
[3] = S. cerevisiae deletion strains, locus YGR078C, strain PAC10, stronger effect = lower value
[4] = S. cerevisiae deletion strains, locus YJR075W, strain HOC1, stronger effect = lower value
[5] = S. cerevisiae deletion strains, locus YNL128W, strain TEP1, stronger effect = lower value
[6] = S. cerevisiae deletion strains, locus YNL153C, strain GIM3, stronger effect = lower value
[7] = S. cerevisiae deletion strains, locus YPL055C, strain LGE1, stronger effect = lower value
[8] = S. cerevisiae deletion strains, locus YPL241C, strain CIN2, stronger effect = lower value
[9] = S. cerevisiae deletion strains, locus YBR229C, strain ROT2, stronger effect = lower value
[10] = S. cerevisiae deletion strains, locus YCL061C, strain MRC1, stronger effect = lower value
[11] = S. cerevisiae deletion strains, locus YDL101C, strain DUN1, stronger effect = lower value
[12] = S. cerevisiae deletion strains, locus YDL134C, strain PPH21, stronger effect = lower value
[13] = S. cerevisiae deletion strains, locus YEL061C, strain CIN8, stronger effect = lower value
[14] = S. cerevisiae deletion strains, locus YGR229C, strain SMI1, stronger effect = lower value
[15] = S. cerevisiae deletion strains, locus YHR030C, strain SLT2, stronger effect = lower value
[16] = S. cerevisiae deletion strains, locus YHR087W, strain rtc3, stronger effect = lower value
[17] = S. cerevisiae deletion strains, locus YJR043C, strain POL32, stronger effect = lower value
[18] = S. cerevisiae deletion strains, locus YKL190W, strain CNB1, stronger effect = lower value
[19] = S. cerevisiae deletion strains, locus YLR039C, strain RIC1, stronger effect = lower value
[20] = S. cerevisiae deletion strains, locus YLR058C, strain SHM2 (second series), stronger effect = lower value
[21] = S. cerevisiae deletion strains, locus YLR085C, strain ARP6, stronger effect = lower value
[22] = S. cerevisiae deletion strains, locus YLR262C, strain YPT6, stronger effect = lower value
[23] = S. cerevisiae deletion strains, locus YML094W, strain GIM5, stronger effect = lower value
[24] = S. cerevisiae deletion strains, locus YMR219W, strain ESC1, stronger effect = lower value
[25] = S. cerevisiae deletion strains, locus YMR263W, strain SAP30, stronger effect = lower value
[26] = S. cerevisiae deletion strains, locus YNL298W, strain CLA4 (second series), stronger effect = lower value
[27] = S. cerevisiae deletion strains, locus YNL322C, strain KRE1, stronger effect = lower value
[28] = S. cerevisiae deletion strains, locus YNR030W, strain Alg12, stronger effect = lower value
[29] = S. cerevisiae deletion strains, locus YOL006C, strain TOP1, stronger effect = lower value
[30] = S. cerevisiae deletion strains, locus YPR135W, strain CTF4, stronger effect = lower value
[31] = S. cerevisiae strains, strain wild type, stronger effect = lower value

Measured: normalized growth

CCCN(CCC)C1CCc2cccc(O)c2C1 (stereo not given)
inactive: [1] 1 | S. cerevisiae deletion strains, locus YAL040C, strain CLN3, stronger effect = lower value 0.984 | S. cerevisiae deletion strains, locus YCL061C, strain MRC1 (second series), stronger effect = lower value 1 | [2] 0.998 | S. cerevisiae deletion strains, locus YDR363W, strain ESC2, stronger effect = lower value 1.01 | S. cerevisiae deletion strains, locus YER002W, strain NOP16, stronger effect = lower value 1 | [3] 1.01 | [4] 0.995 | [5] 1 | [6] 1.1 | S. cerevisiae deletion strains, locus YNL175C, strain NOP13, stronger effect = lower value 1.01 | S. cerevisiae deletion strains, locus YNL197C, strain WHI3, stronger effect = lower value 1.01 | S. cerevisiae deletion strains, locus YNL224C, strain SQS1, stronger effect = lower value 1.02 | S. cerevisiae deletion strains, locus YOR083W, strain WHI5 (second series), stronger effect = lower value 1.01 | [7] 1 | [8] 1

Cc1onc(-c2ccccc2)c1NC(=O)Nc1c(Cl)cccc1Cl
inactive: [1] 0.995 | [9] 0.983 | [10] 0.963 | [11] 0.988 | [12] 0.996 | [2] 0.973 | [13] 0.991 | [3] 1 | [14] 0.996 | [15] 0.811 | [16] 0.975 | [17] 0.969 | [4] 0.975 | [18] 1 | [20] 0.988 | [21] 0.946 | [23] 0.949 | [24] 0.991 | [25] 0.999 | [6] 1.01 | [26] 0.974 | [27] 0.976 | [28] 0.983 | [29] 0.803 | [7] 0.997 | [8] 0.941 | [30] 0.933
active: [19] 0.668 | [22] 0.572

Cc1onc(-c2c(Cl)cccc2Cl)c1C(=O)Oc1ccc(Cl)c(Cl)c1
inactive: [1] 1.01 | [9] 0.995 | [11] 0.996 | [2] 1.01 | [13] 1.01 | [3] 1.03 | [15] 1.21 | [16] 1.06 | [17] 0.998 | [4] 0.99 | [19] 1.19 | [20] 0.986 | [21] 0.991 | [22] 1.16 | [23] 0.998 | [24] 0.992 | [25] 1.01 | [5] 1 | [6] 1.03 | [26] 1.01 | [27] 1.01 | [28] 0.987 | [29] 1.07 | [7] 1 | [8] 0.973 | [30] 1.14 | [31] 1.01

COC(=O)c1c(-c2c(Cl)cccc2Cl)noc1NC(=O)NN1CCCCC1
inactive: [1] 1.02 | [9] 1.02 | [10] 1.01 | [11] 1.01 | [12] 0.993 | [2] 0.993 | [13] 1 | [3] 1.03 | [14] 1 | [15] 0.973 | [16] 1.03 | S. cerevisiae deletion strains, locus YJL187C, strain SWE1, stronger effect = lower value 1.01 | [17] 1.01 | [4] 1.02 | [18] 1 | [19] 0.963 | [20] 1.01 | [21] 0.992 | [22] 0.977 | [23] 1.04 | [24] 1.01 | [25] 1 | S. cerevisiae deletion strains, locus YMR307W, strain GAS1, stronger effect = lower value 1 | [6] 1.01 | [26] 1 | [27] 1.01 | [28] 0.987 | [29] 1.05 | [7] 1.01 | [8] 0.911 | [30] 0.969 | [31] 0.999

Cc1onc(-c2c(F)cccc2Cl)c1C(=O)NNc1cc(Cl)cc(Cl)c1
inactive: S. cerevisiae deletion strains, locus YAR019C, strain CDC15, stronger effect = lower value 0.987 | S. cerevisiae deletion strains, locus YBL105C, strain PKC1, stronger effect = lower value 0.984 | S. cerevisiae deletion strains, locus YBR135W, strain CKS1, stronger effect = lower value 0.987 | S. cerevisiae deletion strains, locus YBR136W, strain MEC1, stronger effect = lower value 0.985 | S. cerevisiae deletion strains, locus YBR160W, strain CDC28, stronger effect = lower value 0.976 | S. cerevisiae deletion strains, locus YDL017W, strain CDC7, stronger effect = lower value 0.989 | S. cerevisiae deletion strains, locus YDL028C, strain MPS1, stronger effect = lower value 0.986 | [11] 0.987 | S. cerevisiae deletion strains, locus YDL108W, strain KIN28, stronger effect = lower value 0.976 | S. cerevisiae deletion strains, locus YDL132W, strain cdc53, stronger effect = lower value 0.989 | S. cerevisiae deletion strains, locus YDL214C, strain PRR2, stronger effect = lower value 0.902 | S. cerevisiae deletion strains, locus YDR052C, strain DBF4, stronger effect = lower value 0.99 | S. cerevisiae deletion strains, locus YDR054C, strain cdc34, stronger effect = lower value 0.982 | S. cerevisiae deletion strains, locus YDR226W, strain ADK1, stronger effect = lower value 0.991 | S. cerevisiae deletion strains, locus YDR477W, strain SNF1, stronger effect = lower value 0.931 | S. cerevisiae deletion strains, locus YER123W, strain YCK3, stronger effect = lower value 0.864 | S. cerevisiae deletion strains, locus YER133W, strain GLC7, stronger effect = lower value 0.937 | S. cerevisiae deletion strains, locus YFL009W, strain cdc4, stronger effect = lower value 0.979 | S. cerevisiae deletion strains, locus YFL029C, strain CAK1, stronger effect = lower value 0.977 | S. cerevisiae deletion strains, locus YFR003C, strain YPI1, stronger effect = lower value 0.987 | S. cerevisiae deletion strains, locus YFR019W, strain FAB1, stronger effect = lower value 0.908 | S. cerevisiae deletion strains, locus YFR028C, strain CDC14, stronger effect = lower value 0.976 | S. cerevisiae deletion strains, locus YGR040W, strain KSS1, stronger effect = lower value 0.894 | S. cerevisiae deletion strains, locus YGR052W, strain FMP48, stronger effect = lower value 0.951 | S. cerevisiae deletion strains, locus YGR092W, strain DBF2, stronger effect = lower value 0.937 | [15] 0.962 | S. cerevisiae deletion strains, locus YHR079C, strain IRE1, stronger effect = lower value 0.939 | S. cerevisiae deletion strains, locus YHR082C, strain KSP1, stronger effect = lower value 0.964 | S. cerevisiae deletion strains, locus YHR205W, strain SCH9, stronger effect = lower value 0.89 | S. cerevisiae deletion strains, locus YIL147C, strain SLN1, stronger effect = lower value 0.989 | S. cerevisiae deletion strains, locus YJL095W, strain BCK1, stronger effect = lower value 0.942 | S. cerevisiae deletion strains, locus YJL128C, strain PBS2, stronger effect = lower value 0.956 | S. cerevisiae deletion strains, locus YJL157C, strain FAR1, stronger effect = lower value 0.916 | S. cerevisiae deletion strains, locus YJR016C, strain ILV3, stronger effect = lower value 0.988 | S. cerevisiae deletion strains, locus YJR066W, strain TOR1 (second series), stronger effect = lower value 0.883 | S. cerevisiae deletion strains, locus YJR066W, strain TOR1, stronger effect = lower value 0.984 | S. cerevisiae deletion strains, locus YKL048C, strain ELM1, stronger effect = lower value 0.878 | S. cerevisiae deletion strains, locus YKL067W, strain YNK1, stronger effect = lower value 0.927 | S. cerevisiae deletion strains, locus YKL101W, strain HSL1, stronger effect = lower value 0.894 | S. cerevisiae deletion strains, locus YKL193C, strain SDS22, stronger effect = lower value 0.98 | S. cerevisiae deletion strains, locus YKL203C, strain TOR2, stronger effect = lower value 0.992 | S. cerevisiae deletion strains, locus YLR133W, strain CKI1, stronger effect = lower value 0.906 | S. cerevisiae deletion strains, locus YLR403W, strain SFP1, stronger effect = lower value 0.901 | S. cerevisiae deletion strains, locus YML070W, strain DAK1, stronger effect = lower value 0.89 | S. cerevisiae deletion strains, locus YMR001C, strain CDC5, stronger effect = lower value 0.98 | S. cerevisiae deletion strains, locus YMR205C, strain PFK2 (second series), stronger effect = lower value 0.936 | S. cerevisiae deletion strains, locus YMR277W, strain FCP1, stronger effect = lower value 0.983 | S. cerevisiae deletion strains, locus YNL006W, strain LST8, stronger effect = lower value 0.984 | S. cerevisiae deletion strains, locus YNL020C, strain ARK1, stronger effect = lower value 0.914 | S. cerevisiae deletion strains, locus YNL161W, strain CBK1, stronger effect = lower value 0.979 | S. cerevisiae deletion strains, locus YNL183C, strain NPR1, stronger effect = lower value 0.935 | S. cerevisiae deletion strains, locus YNL207W, strain RIO2, stronger effect = lower value 0.987 | S. cerevisiae deletion strains, locus YNL222W, strain SSU72, stronger effect = lower value 0.988 | S. cerevisiae deletion strains, locus YNL307C, strain MCK1 (second series), stronger effect = lower value 0.879 | S. cerevisiae deletion strains, locus YOL078W, strain AVO1, stronger effect = lower value 0.978 | S. cerevisiae deletion strains, locus YOL136C, strain PFK27, stronger effect = lower value 0.884 | S. cerevisiae deletion strains, locus YOR061W, strain CKA2, stronger effect = lower value 0.908 | S. cerevisiae deletion strains, locus YOR119C, strain RIO1, stronger effect = lower value 0.972 | S. cerevisiae deletion strains, locus YOR231W, strain MKK1, stronger effect = lower value 0.889 | S. cerevisiae deletion strains, locus YOR329C, strain SCD5, stronger effect = lower value 0.984 | S. cerevisiae deletion strains, locus YPL031C, strain PHO85, stronger effect = lower value 0.936 | S. cerevisiae deletion strains, locus YPL153C, strain RAD53, stronger effect = lower value 0.928 | S. cerevisiae deletion strains, locus YPL204W, strain HRR25, stronger effect = lower value 0.918 | S. cerevisiae deletion strains, locus YPL209C, strain IPL1, stronger effect = lower value 0.979 | S. cerevisiae deletion strains, locus YPR025C, strain CCL1, stronger effect = lower value 0.98 | S. cerevisiae deletion strains, locus YPR106W, strain ISR1, stronger effect = lower value 0.956 | S. cerevisiae deletion strains, locus YPR111W, strain DBF20, stronger effect = lower value 0.955 | S. cerevisiae deletion strains, strain NNK1, stronger effect = lower value 0.955 | S. cerevisiae deletion strains, strain TSCII, stronger effect = lower value 0.986
active: S. cerevisiae deletion strains, locus YLR113W, strain HOG1, stronger effect = lower value 0.798 | S. cerevisiae deletion strains, locus YPL256C, strain CLN2, stronger effect = lower value 0.839

Reference: PubChem BioAssay AID1159580 (chemical genetic matrix, 2015)
